Values joined by “and” are separate entries in the source; they are usually repeats but may differ in a detail not shown here. Equal entries are not always repeated. About 79,000 compounds went through this panel and 15% of them were active in at least one assay; those are over-represented in the sample as a whole. A number with no mark means an inactive call. Active and inactive are the calls of the source. Rule as the data show it: active = growth inhibition above about 70%; inactive = the rest.
How the values were obtained:
[1] = NCI Yeast Anticancer Drug Screen. Data for the rad50 strain (AID 155);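 also: 0% = growth of vehicle-only cultures of the same strain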; conditions: S. cerevisiae rad50 strain growth inhibition, active compounds read high; at 50.0 µM unless noted
How it was run: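 Cells are treated with compound, grown, and their growth is then scored against vehicle-only cultures of the same repair-deficient yeast strain.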

[2] = NCI Yeast Anticancer Drug Screen. Data for the mec2-1 strain (AID 157); conditions: S. cerevisiae mec2-1 strain, active compounds read high; at 50.0 µM unless noted
How it was run: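 Mutant yeast (mec2-1) grown with compound; growth inhibition relative to vehicle control reported.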

[3] = NCI Yeast Anticancer Drug Screen. Data for the sgs1 mgt1 strain (AID 161);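 also: 0% = growth of cultures given vehicle only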; conditions: S. cerevisiae sgs1 mgt1 strain, active compounds read high; at 50.0 µM unless noted
How it was run: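 Percent growth inhibition was derived by comparing compound-exposed mutant yeast with vehicle-exposed cultures. The strain carries alterations in DNA damage repair.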

[4] = NCI Yeast Anticancer Drug Screen. Data for the cln2 rad14 strain (AID 165);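 also: 0% = growth equal to vehicle treated cultures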; conditions: S. cerevisiae cln2 rad14 strain, active compounds read high; at 50.0 µM unless noted
How it was run: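 Readout is yeast growth inhibition versus vehicle-treated controls, using a strain with cln2 and rad14 alterations exposed to compound.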

[5] = NCI Yeast Anticancer Drug Screen. Data for the bub3 strain (AID 167); conditions: S. cerevisiae bub3 mutant strain, active compounds read high; at 50.0 µM unless noted
How it was run: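 Part of a panel of yeast mutants defective in DNA damage repair or cell cycle regulation. Each strain is grown with compound, and inhibition is calculated relative to solvent-treated cultures.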

[6] = NCI Yeast Anticancer Drug Screen. Data for the mlh1 rad18 strain (AID 175); conditions: S. cerevisiae mlh1 rad18 strain growth inhibition, active compounds read high; at 50.0 µM unless noted
How it was run: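 Genetically defined yeast (DNA repair-deficient) exposed to compounds; growth inhibition determined relative to vehicle.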

Row | SMILES | growth inhibition [1] | growth inhibition [2] | growth inhibition [3] | growth inhibition [4] | growth inhibition [5] | growth inhibition [6]
1 | C=CCOC(=O)CC(=C)C(=O)O | 18.9% | 31% | 15.8% | -24.8% | 6.2% | 7.55%
2 | O=C(OCc1ccccc1CN1CCCCC1)c1cccc(Cl)c1 | -2.85% | -7.7% | -6.3% | -10.3% | 7.35% | 2.3%
3 | CCCCC(C#N)C(=O)NC(N)=O (stereo not drawn) | -7% | 3.2% | -8.05% | 0.4% | 4.85% | -7.25%
4 | CC(C)NC(=O)OCc1c(COC(=O)NC(C)C)c2n(c1Br)CCC2 | 32.8% | 26.1% | -9.6% | 16.9% | 0.2% | -51.4%
5 | CCN(CC)C(=O)N(O)C1CCCCC1 | -35.4% | 2.2% | -14.9% | 8.05% | 4.75% | -7.2%
6 | O=C1OC(C2OC(=O)C(=O)C2C2CCCCCCC2=O)C(C2CCCCCCC2=O)C1=O (stereo not drawn) | 45.5% | 9.15% | 29.4% | 32.9% | 39.2% | 26.4%
7 | O=C(O)c1nc2ccccc2nc1C(=O)O | -27.9% | -7.65% | -13.4% | -17.6% | -7.95% | -3.85%
8 | Cc1n[nH]c(=O)n1/N=C/c1ccncc1 | 8.45% | 6.95% | -6% | -17% | -4.35% | 7%
9 | Cc1ccc(NC(=O)Oc2ccc(C#N)cc2)c(C)c1 | 7.45% | -22.8% | -0.9% | 2.05% | -3.35% | 8.9%
10 | NC(=O)Cc1ccc2c3c(cccc13)CC2 | 15.4% | 5.45% | 2.45% | -34.2% | 11.8% | 9.05%
11 | O=C(O)C1CCc2ccccc21 (stereo not drawn) | -15.8% | -46.5% | -15.2% | -12.2% | -26.6% | -20.1%
12 | Cc1ccc(S(=O)(=O)CCN2CCN(C)CC2)cc1 | 8.6% | -9.25% | -12.7% | -26% | -2.65% | 1.05%
13 | CCc1ccc(NN=Nc2ccccc2C#N)cc1 | 8.1% | 15.8% | 16.2% | -12.7% | -1.65% | 16.8%
14 | CCCCCCCCCCCCCCCCCCCCCCCCCCO | -16.2% | -10.4% | -13.8% | -8.85% | -1.3% | -7.25%
15 | COC(=O)C1CC2(CCC1=O)Cc1ccccc1C2=O (stereo not drawn) | -15.5% | -3.45% | 28.5% | 1.3% | -4.25% | -16.4%
16 | COC1OC(CO)C(O)C(O)C1OS(=O)(=O)c1ccc(C)cc1 (stereo not drawn) | 5.7% | -3% | -10.1% | 1.75% | -1.85% | -13.2%
17 | O=C1OCc2ccccc21 | 3.2% | 7.8% | 11.2% | -26.7% | -6.05% | 3.15%
18 | CC1(C)OC(=O)C(=Cc2ccc3c(c2)OCO3)C(=O)O1 | 16.1% | 4.25% | -3.65% | 19% | -8% | 5.1%
19 | N#Cc1ccc(OC(=O)Nc2ccc(F)cc2)cc1 | -4.1% | -14.2% | 12.2% | 18.6% | 10.7% | 8.8%
20 | CCN(CC)c1nc(Cl)nc(Nc2ccc3cc(-c4ccccc4)c(=O)oc3c2)n1 | -9.15% | -24.9% | -8.1% | 8.05% | -12.7% | -7.25%
21 | C=C1C(=O)C23[C@H](O)C1CC[C@H]2[C@]12COC3(O)[C@@H](O)[C@@H]1C(C)(C)CC[C@@H]2O | 3.65% | -20.6% | 19.8% | -0.6% | -0.5% | -46.1%
22 | CC(=O)/C=C/N1CCOCC1 | 3.25% | -9.55% | -9.6% | -16.9% | 19.6% | -5.65%
23 | CN(N=O)C(=O)NCCCCCNC(=O)N(C)N=O | 7.6% | 12.8% | 14.1% | -132% | 10.5% | -4.85%
24 | N#CCN(CC#N)C1CC=CCC1N(CC#N)CC#N (stereo not drawn) | -26.2% | 1% | -30.2% | -20.8% | -21% | -38.1%

Row | SMILES | growth inhibition [1] | growth inhibition [2] | growth inhibition [3] | growth inhibition [4] | growth inhibition [5] | growth inhibition [6]
25 | Cc1ccc(NC(=O)Oc2ccc(C(C)(C)C)cc2)cc1NC(=O)Oc1ccc(C(C)(C)C)cc1 | -14.4% | -29.4% | -6.35% | -4.75% | 10.7% | -18.6%
26 | Nc1n[n+](-c2cccc([N+](=O)[O-])c2)no1 | 32.4% | 16.4% | 69.5% | 5.3% | 81.4% (active) | 32.5%
27 | Cc1ccc(CC2CC(=O)NC2=O)cc1 (stereo not drawn) | 13.6% | -2.95% | 22.1% | 2.15% | 10.5% | -3.8%
28 | Cc1ccc(C(=O)CC2=Nc3nnc(CCCCCCCc4nnc5n4C(=O)C(CC(=O)c4ccc(C)cc4)=N5)n3C2=O)cc1 | -9.45% | 22.4% | -0.1% | -22% | -5.25% | -11.1%
29 | CC1(C)C2CC(O)C1CCC2=O (stereo not drawn) | -4.15% | -16.2% | -33.8% | 6% | -21% | -35.5%
30 | O=C(O)C1C2CCCC21 (stereo not drawn) | -10.8% | 30.2% | -4.75% | 25.9% | 2% | 0.8%
31 | O=C(c1ccccc1)C(C(Nc1ccccc1)c1ccccc1)N1CCOCC1 (stereo not drawn) | 6.65% | -5% | -16% | -47.3% | 27.4% | 22.6%
32 | CCOC(=O)N1CCc2cc(OC)c(OC)cc2C1Cc1ccc(OC)c(OC)c1 (stereo not drawn) | -2.2% | -8.75% | -7.7% | 12% | 1.95% | -5.5%
33 | O=C1C(O)C(O)C(O)C(O)C1O (stereo not drawn) | 22.7% and -14.6% | 20.5% and -17.2% | 3.9% and -36.9% | 15.9% and -12.3% | 20.8% and -8.35% | 19.7% and -3.55%
34 | CC(=O)OC1CCC(=O)C2C(C(=O)O)CCCC12 (stereo not drawn) | 6.9% | -21.8% | -19.2% | -6.1% | -1.75% | 0.25%
35 | O=C1NCCN1/N=C/c1ccc([N+](=O)[O-])o1 | 26.4% | 9.35% | 37.5% | -29.9% | 14.4% | 25.9%
36 | O=S(=O)(NCCN1CCNC1=S)c1ccc(Cl)c(Cl)c1 | -55.5% | -12.7% | -3.25% | -16.7% | -6.2% | -6.6%
37 | COc1cccc(Br)n1 | -4.15% | -17.1% | 6.95% | 15.1% | -8.85% | 26.9%
38 | CN(C)C(CCC(=O)NC(C)(C)C)CC(=O)NC(C)(C)C (stereo not drawn) | 0.2% | 5% | 11.7% | -2.35% | 6.95% | -8.65%
39 | CS(=O)(=O)c1ncc(Br)cn1 | 15.6% | -6.85% | 5.45% | 17.1% | 6.4% | 7.75%
40 | O=C(O)c1c[nH]c2cc(OCc3ccc4ccccc4c3)ccc2c1=O | 20.2% | 2.55% | -11.3% | -2.05% | -3.05% | 6.55%
41 | Cc1[nH]c2c(ccc3c2ccc2c(=O)c(C)c(C)[nH]c23)c(=O)c1C | -2.05% | -7.45% | -4.35% | -29% | -0.3% | 2.3%
42 | CCOC(=O)c1cn[nH]c1C | 1.35% | -0.9% | -2.2% | -21.4% | -3.05% | -1.95%
43 | CCOC(=O)NC(=O)c1cn(CCCCCCCCCCC(=O)N2CCN(CCn3cc(C(=O)NC(=O)OCC)c(=O)[nH]c3=O)CC2)c(=O)[nH]c1=O | 27.2% | 18.4% | 17.9% | 5.8% | -6.2% | 6.45%
44 | Cc1ccc(C(C)C)c(Oc2cc(C)ccc2C(C)C)c1 | -17.9% | 7.1% | -6.8% | -37.8% | -17.5% | -19.8%
45 | CC[N+]1(CC)CCOC(=O)C1 | -15.8% | -2.6% | -3.9% | 22.9% | -19.4% | -26.9%
46 | Nc1c(F)c(F)c(N=Nc2ccccc2)c(F)c1F | 5.2% | 7.1% | 3.8% | 7.05% | 24.4% | -17.1%
47 | CCOC(=O)CN=C1Nc2ccccc2C(=O)N2CSCC12 (stereo not drawn) | -18% | -44.7% | -28.6% | -16.4% | -54.5% | -16.8%
48 | CCCCOC(=O)NC(=O)c1cn(CCCOC(=O)NCCCCCCNC(=O)OCCCn2cc(C(=O)NC(=O)OCCCC)c(=O)[nH]c2=O)c(=O)[nH]c1=O | -1.1% | 2.75% | -4.2% | 24.6% | -6.35% | -33.1%

Reference: PubChem BioAssay (NCI)
